Results filed as inconclusive are left out. Unmarked numbers belong to inactive results. Calls of active or inactive are those of the source. Calls come from the whole dose curve; as a rule, active = well fitted cell-killing curve with a large enough effect in the repeat runs; inconclusive = weak or mixed curves; inactive = flat fitted curve, though single readings scatter.
Test: qHTS assay to identify small molecule antagonists of the estrogen related receptor (ERR) signaling pathway from Tox21 library - cell viability counter screen (AID 1224834); note: nearly all actives have a fitted effect of over 30% in size
Conditions: ERR reporter cells viability, CellTiter-Fluor, 17.5 h; series mostly up to 92.4 µM; viability change, negative = cytotoxic: at the top concentration
Description: National Center for Advancing Translational Sciences [NCATS]
NIH Chemical Genomics Center [NCGC]
U.S. Environmental Protection Agency [EPA]
National Institutes of Environmental Health Sciences [NIEHS]
National Toxicology Program [NTP]
U.S. Food and Drug Administration [FDA]
Estrogen related receptors (ERRs), the first orphan nuclear receptors discovered, play an important role in the control of cellular energy metabolism. ERRs are required for high-energy production in response to the environmental challenges. ERR-alpha was also identified as an adverse marker for breast cancer progression; ERR-alpha-positive tumors have a poor prognosis. To screen and to identify environmental compounds that perturb the ERR signaling pathways could provide valuable information for potential therapeutic or preventive measures in the treatment of metabolic disease. To differentiate true ERR antagonists or agonist from cytotoxic substances, the assay is multiplexed with cell viability assay.
Tox21 Assay Protocol Summary:
The ERR cells were dispensed at 2,000 cells/5 ul/well in 1536-well white plates using a Multidrop dispenser. After the assay plates were incubated at a 37 C/5% CO2 incubator for 6 hours, 23 nL of compounds dissolved in DMSO, positive and negative controls or DMSO only was transferred to the assay plate by a pin tool. The plates were incubated at 37 C for 17.5 hours. 1 ul/well of CellTiter-Fluor reagent was added into the assay plates using a Flying Reagent Dispenser. After 30-minute incubation at 37 C/5% CO2, the fluorescence intensity in the plates was measured using a ViewLux plate reader.
% is set by controls: 0 for no effect and ±100 for the full control effect; potency is the fitted concentration of half-maximal effect.

SMILES | viability change, negative = cytotoxic | Potency
O=C(O)COC(=O)Cc1ccccc1Nc1c(Cl)cccc1Cl | 3.1% [at 42.5 µM] | 
COc1ccc(C(C)=O)cc1 | 7.03% | 
CCCCCCCCCCCCC(=O)O | -2.28% | 
Cn1c(=O)c2c(ncn2CC(O)CO)n(C)c1=O (stereo not given) | -2.22% [at 42.5 µM] | 
CCCc1ccccc1 | 4.99% | 
CC(C)=CCCC(C)CC=O (stereo not given) | 5.72% | 
C1CCC2OC2C1 (stereo not given) | -6.27% | 
C1=Cc2ccccc2C1 | 8.29% | 
O=C(CCN1CCN2CCCC2C1)N1c2ccccc2Sc2ccc(Cl)cc21 (stereo not given) | -8.93% [at 19 µM] | 
CC1(C)CCC(C)(C)c2cc(NC(=O)c3ccc(C(=O)O)cc3)ccc21 | -9.54% [at 42.5 µM] | 
CC1=CC(=O)/C(=C(/C)O)C(=O)O1 | 3.09% | 
CC1=CCC(C(C)C)C=C1 (stereo not given) | -6.11% | 
Cc1nc2ccccc2n1Cc1ccc(Cl)cc1 | -11.6% [at 42.5 µM] | 
Cc1ncsc1CCO | 3.74% | 
COc1ccc(OC)c(OC)c1 | 2.77% | 
C[Si](C)O[Si](C)(C)O[Si](C)(C)O[Si](C)C | -0.0924% | 
CC(C)(Oc1ccc(Cl)cc1)C(=O)OCCCOC(=O)C(C)(C)Oc1ccc(Cl)cc1 | 6.4% [at 42.5 µM] | 
CCCCC(CC)(CO)CO | 6.93% | 
CC(C)(C)C(=O)OCOP(=O)(COCCn1cnc2c(N)ncnc21)OCOC(=O)C(C)(C)C | -0.0143% [at 42.5 µM] | 
Cc1cc(C)c(S(=O)(=O)O)cc1N=Nc1cc(S(=O)(=O)O)c2ccccc2c1O |  | 54.5 µM (active)

SMILES | viability change, negative = cytotoxic | Potency
C[C@@H](C1=C(CCN(C)C)Cc2ccccc21)c1ccccn1 | -6.94% [at 42.5 µM] | 
CCOC(=O)CC(=O)c1cc(F)c(Cl)nc1Cl | 0.0631% | 
FC(F)(F)C(F)(F)C(F)(F)C(F)(F)C(F)(F)C(F)(F)CCI | 0.24% [at 42.5 µM] | 
N#Cc1c(F)cccc1F | 0.544% | 
Cc1ccc2c(ccc3ccccc32)c1 | -4.44% | 
CCCCOc1cc(C(=O)OCCN(CC)CC)ccc1N | -0.163% [at 42.5 µM] | 
CN1CCN(C2=Nc3ccccc3Sc3ccc(Cl)cc32)CC1 | -1.4% [at 42.5 µM] | 
CCN(CC)C(C)CN1c2ccccc2Sc2ccccc21 (stereo not given) | 1.15% [at 42.5 µM] | 
Oc1ccc(O)c2c(O)cccc12 | -9.54% | 
COCCOCCOCCOCCOC | 1.59% | 
CNS(=O)(=O)Cc1ccc2[nH]cc(CCN(C)C)c2c1 | 5.6% [at 42.5 µM] | 
O=C1Nc2cc(Cl)ccc2Oc2ccccc21 | -2.52% [at 42.5 µM] | 
Oc1ccc2c(c1)OCO2 | -1.9% | 
CCCCCC(CO)CCC (stereo not given) | 0.325% | 
S=C(S)NCCNC(=S)S | 4.22% | 
COC(=O)CSc1cc(N=c2sc(=O)n3n2CCCC3)c(F)cc1Cl | -4.95% | 
O=S(=O)(O)c1ccc(O)c2ncccc12 | 8.95% | 
NC(=S)N/N=C/c1cccnc1 | 0.96% [at 42.5 µM] | 
CCCCCCCCCC=O | -2.94% | 
COCCO | 2.41% | 

Reference: PubChem BioAssay (Tox21)
